Bioassay records from PubChem.
This is a sample that favours compounds with a hit; in the whole collection about 4.6% have one here.
TRb SRC2 PPI – disrupts binding of human TR beta to SRC2; P10828; 280,000 compounds, 0.065% hits; TRbeta-SRC2 peptide binding, fluorescence polarization; receptor liganded with 1 µM T3; Potency, µM (highest dose often 106 µM), inactives show at the top dose activity change, negative = inhibition, hits mostly inhibitors;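 further: potency means the concentration at half of the fitted maximal effect; plate controls were bound peptide for no effect and peptide without receptor for full effect; nearly all actives have a fitted effect of over 50% in size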
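TRb LBD 0.6 uM + Texas Red SRC2 peptide 20 nM, 1 uM T3, Tris buffer w/ 5% DMSO; compound pinned, 5 h RT; FP read ex 555/em 632; normalized to unbound and bound controls.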
Tau FP inhib – blocks human tau fibril formation measured by polarization; P10636; K18 P301L tau heparin fibrillization, Alexa594 FP, 6 h; Potency, µM (top dose mostly 57.7 µM), for inactives: at the highest dose activity, negative = inhibition, usual class: inhibitors; 280,000 compounds, 0.39% hits; AID 1468; further: potency means the concentration at half of the fitted maximal effect; nearly all actives have a fitted effect of over 55% in size
Target sequence (P10636 561-689 P618L limits assumed): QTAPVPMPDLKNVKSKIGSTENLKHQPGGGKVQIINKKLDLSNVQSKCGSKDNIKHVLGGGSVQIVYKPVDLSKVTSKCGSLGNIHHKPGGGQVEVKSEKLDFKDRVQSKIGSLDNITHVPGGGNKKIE
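Heparin (20 uM) drove fibril formation of recombinant tau K18 P301L, 15 uM unlabeled with 0.24 uM Alexa 594 label, for 6 hr at 37 C in 100 mM sodium acetate pH 7. Fluorescence polarization (555/632 nm) read 1 hr after 30 uM ThT.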
TexasRed fluor – counter-screen for TRb-SRC2 inhibitors: fluorescence interference | 280,000 compounds, 0.29% hits | AID 1479 | Potency, µM (doses to about 106 µM), for the others: top-dose fluorescence change, negative = quenching | TRb/SRC2 Texas Red total fluorescence interference; active means well fitted curve in either direction with a large enough effect; inconclusive means small, poorly fitted or top-dose-only effect; further: potency means the concentration at half of the fitted maximal effect
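Human TRb ligand-binding domain at 0.6 uM with 20 nM Texas Red SRC2 peptide in Tris buffer containing 1 uM T3 and 5% DMSO, incubated with compound 5 h at ambient temperature. Total fluorescence (555/632 nm) calculated as parallel + 2 × perpendicular.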
Tau fluor cs – counter-screen for tau fibril formation inhibitors; AID 1463; tau K18 P301L Alexa594 fluorescence, heparin fibrillization; Potency, µM (doses to about 57.7 µM), without a hit: at the highest dose activity change, negative = decrease; 280,000 compounds, 0.93% hits; further: potency means the concentration at half of the fitted maximal effect; nearly all actives have a fitted effect of over 55% in size
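Human tau K18 P301L (15 uM unlabeled, 0.24 uM Alexa 594-labeled) in 100 mM sodium acetate pH 7 with 20 uM heparin, 6 hr at 37 C. ThT 30 uM added, 1 hr ambient; Alexa 594 FP and total fluorescence read at 555/632 nm.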
PNC inhibitor – inhibitors of perinucleolar compartment assembly; PC3M PTB-GFP, PNC prevalence imaging, 16 h; hits give low values; activity change (PNC), negative = inhibition, % at 10 µM; 140,000 compounds, 3.1% hits;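 active means readout at or below -70, meaning at least 70% loss of cells showing the perinucleolar compartment, a nuclear body marking cancer cells; inconclusive means readout between -30 and a set limit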;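 further: plate controls were DMSO wells for no effect and camptothecin positive control wells for full effect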
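Compounds are pinned in duplicate onto adhered PC3M cells stably expressing GFP-tagged PTB and incubated 16 h at 37 C. Cells are then fixed, nuclei stained with Hoechst, and PNC-positive cells counted.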
Tau fibril ThT – inhibitors of human tau fibril formation, thioflavin T binding. P10636. recombinant tau K18 P301L (four-repeat tau fragment), heparin-induced fibrillization, ThT fluorescence. Potency, µM (series often up to 57.4 µM), without a hit: at the top dose activity, negative = inhibition, usual class: inhibitors. 270,000 compounds, 2.1% hits; further: potency means the concentration at half of the fitted maximal effect; nearly all actives have a fitted effect of over 55% in size
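Aggregation was driven by heparin (20 uM final) acting on recombinant tau […] bearing P301L in 100 mM sodium acetate pH 7; fibrils were detected with Thioflavin T.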
Active calls of the source: *; ? = inconclusive; / = no result given; [ ] = dose if it differs, or a comment. Unless noted, the call rests on the fitted dose curve; in most records, active means well fitted curve in the direction sought with a large enough effect; inconclusive means small, poorly fitted or top-dose-only effect, or another doubt; inactive means no such curve, though single readings can be large; an effect the other way counts as inactive or inconclusive. Unless noted, on the % scale 0 is the no-effect control and ±100 the full control effect.

SMILES	TRb SRC2 PPI	Tau FP inhib	TexasRed fluor	Tau fluor cs	PNC inhibitor	Tau fibril ThT
O=C1N=C(N2CCOCC2)SC1=C1CCCCC1	-5%	0%	0%	3%	-16	-5%
O=S(=O)(NCc1cccnc1)c1ccc2c(c1)OCCO2	7%	-1%	4%	2%	-1	5%
CN(C)c1nc(OCCNC(=O)COc2ccccc2Cl)nc(N(C)C)n1	-4%	-11%	-5%	1%	-84*	-3%
O=C(NCCO)c1ccc2nc(-c3ccco3)c(-c3ccco3)nc2c1	7%	?	?	14µM*[quencher]	46	16µM*
Cn1c(=O)c2sccc2n2c(CCC(=O)NCc3ccc(Cl)cc3)nnc12	6%	-6%	-3%	-6%	/	-4%
O=c1n(-c2ccccc2)c(=O)n2n1CCC2	8%	3%	1%	-1%	-17	-5%
Cc1cc2nnn(-c3nnc(-c4ccccc4)c4ccccc34)c2cc1C	1%	0%	-3%	2%	-109*	-1%
CC(=O)N1CCc2nc3sc(C(=O)c4ccc(F)cc4)c(N)c3c(C(F)(F)F)c2C1	-6%	8%	-5%	-14%	/	4.5µM*
COc1ccc(-c2nc(SCC(=O)Nc3ccc4c(c3)OCO4)c(-c3ccc(OC)cc3)[nH]2)cc1	-4%	3%	-14%	?	/	-10%
S=C(c1ccc(-c2ccccc2Cl)o1)N1CCCCC1	6%	?	0%	-17%	41	?
COCCCNc1nc2c(c(=O)[nH]c(=O)n2C)n1CC(O)COc1ccccc1C (stereo not drawn)	-5%	10%	2%	-10%	22	-5%
Cc1ccc(N=Nc2ccc(N)cc2C)c(S(N)(=O)=O)c1	-7%	15%	-4%	?	/	14µM*
COc1cccc(Nc2nc(-c3sc(N)nc3C)cs2)c1	8%	-6%	1%	14µM*[quencher]	?	11µM*
CC[n+]1c(/C=C/c2ccc(N(C)C)cc2)ccc2ccccc21	-11%	5%	-3%	-7%	?	3%
COc1ccc(CNc2oc(-c3ccccc3)nc2C#N)cc1	-4%	6%	-6%	?	25	-12%
CC(OC(=O)C1=Cc2ccccc2OC1)C(=O)NC1CCCC1 (stereo not drawn)	-1%	-14%	-5%	-12%	-90*	-20%
Brc1cccc(-c2nnc3sc(CNCc4ccco4)cn23)c1	4%	2%	-1%	-5%	-19	-5%
COc1cc2c(C#N)c(N3CCc4ccccc4C3)nc(N)c2c(N)n1	-3%	1%	-1%	14µM*[quencher]	-24	?
COc1ccc(/C=N/Nc2nc(-c3cccnc3)nc3ccccc23)cc1OC	-3%	11%	-10%	?	/	?
O=C(COc1ccccc1F)Nc1nnc(S(=O)(=O)N2CCCCCC2)s1	-11%	-4%	5%	-13%	/	14µM*
COc1ccc(C(=O)N2CCCCC2CCN2CCCCC2)cc1 (stereo not drawn)	4%	-3%	1%	3%	/	2%
CCCNC(=O)/C(=C/c1cn(S(=O)(=O)N(C)C)c2ccccc12)NC(=O)c1ccc(OC)cc1	1%	1%	-5%	-9%	/	7%
O=C(CSc1n[nH]c(=O)[nH]c1=O)Nc1ccc2c(c1)C(=O)c1ccccc1C2=O	4%	15%	-11%	13µM*[quencher]	/	10µM*
Cc1[nH][nH]c(=O)c1C(c1ccc(-c2ccc(Cl)c(Cl)c2)o1)c1c(C)[nH][nH]c1=O	14µM*	?	-3%	?	-3	8.9µM*
O=C1O/C(=C/Br)CCC1c1cccc2ccccc12 (stereo not drawn)	-1%	?	-2%	?	/	18µM*
CC1CCCN(C(c2ccccc2)c2sc3ncnn3c2O)C1 (stereo not drawn)	-1%	-1%	-2%	2%	/	-6%
